Compounds without any hit were thinned out: in the full panel of roughly 83,000, 20% have a hit.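 Each cell line was grown in a 96-well plate and treated with one concentration of compound for 48 hours. Values below 10 were considered active.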 Values without a mark were called inactive. Activity calls are given as the source filed them.
Experiments:
Assay in all cases: NCI-60 one-dose screen, 48 h (100 = growth as untreated, 0 = no growth, -100 = all killed)
[1] = tested on: NCI-H23 lung; settings: 10 µM unless noted
[2] = tested on: NCI-H226 lung; settings: 10 µM unless noted
[3] = tested on: NCI-H322M lung; settings: 10 µM unless noted
[4] = tested on: HOP-62 NSCLC; settings: 10 µM unless noted
[5] = tested on: NCI-H460 lung; settings: 10 µM unless noted
[6] = tested on: 786-0 renal; settings: 10 µM unless noted
[7] = tested on: MDA-MB-231 breast; settings: 10 µM unless noted
[8] = tested on: SF-268 CNS; settings: 10 µM unless noted
[9] = tested on: SF-539 CNS; settings: 10 µM unless noted
[10] = tested on: HCT-15 colon; settings: 10 µM
[11] = tested on: U251 CNS; settings: 10 µM unless noted
[12] = tested on: PC-3 prostate; settings: 10 µM unless noted
[13] = tested on: SK-MEL-28 melanoma; settings: 10 µM unless noted
[14] = tested on: SN12C renal; settings: 10 µM unless noted
[15] = tested on: HS 578T breast; settings: 10 µM unless noted
[16] = tested on: NCI/ADR-RES ovarian; settings: 10 µM unless noted
[17] = tested on: SW-620 colon; settings: 10 µM unless noted
[18] = tested on: MCF7 breast; settings: 10 µM unless noted
[19] = tested on: HCT-116 colon; settings: 10 µM unless noted
[20] = tested on: KM12 colon; settings: 10 µM unless noted

Row | SMILES | growth [1] | growth [2] | growth [3] | growth [4] | growth [5] | growth [6] | growth [7] | growth [8] | growth [9] | growth [10] | growth [11] | growth [12] | growth [13] | growth [14] | growth [15] | growth [16] | growth [17] | growth [18] | growth [19] | growth [20]
1 | CCCCN(CCCC)CC(O)c1ccccc1 (centres undefined) | 100% | 113% | 105% | 114% | 110% | 103% | 104% | 114% | 114% | 104% | 100% | 111% | 103% | 111% | 97.5% | 105% | 102% | 105% | 114% | 104%
2 | C[CH2][Sn]([CH2]C)([CH2]C)[NH]S(=O)(=O)c1ccc(C)cc1 | 96.4% | 116% | 111% | 121% | 107% | 109% | 107% | 108% |  | 96.5% | 99.5% | 111% | 111% | 106% | 89.4% | 104% | 101% | 103% | 106% | 105%
3 | CC12CCC(=O)C=C1CCC1C2CCC2(C)C(C(=O)COC(=O)Cc3ccc(N(CCCl)CCCl)cc3)CCC12 (centres undefined) | 94% | 72.5% | 180% | 106% | 40.5% | 93.7% | 108% | 77.9% | 63% | 86.2% | 75.5% | 36.1% | 104% | 73.2% | 82.4% | 91.8% | 75.6% | 70.5% | 82.4% | 101%
4 | CC(=O)C1C(=O)N(C)C(=O)N(C)C1=O | 121% | 95.4% | 107% | 98.6% | 102% | 107% | 117% | 113% | 92% | 93.4% | 96.1% | 94.9% | 106% | 104% | 107% | 113% | 103% | 99.7% | 106% | 107%
5 | C=CCc1ccc(OC(=O)Cc2ccccc2)c(OC)c1 | 93.8% | 95% | 98.3% | 93.2% | 105% | 99.2% | 106% | 107% | 97.8% | 103% | 99.3% | 100% | 106% | 99.5% | 114% | 105% | 106% | 96% | 105% | 110%
6 | CC(/C=N/N=C(N)N)=N\N=C(N)N | 68.9% | 95.8% | 10% | 64.2% | 82.7% | 55.6% | 80.2% | 50.3% | 51.9% | 100% | 77.8% | 101% | 87.1% | 74.2% | 69.3% | 24.9% | 70.6% | 76.8% | 49% | 40.9%
7 | Cc1cc(NC(=O)CCc2ccc(N3C(N)=NC(N)=NC3(C)C)cc2)ccc1S(=O)(=O)F | 26.2% | 37.4% | 29.7% | 28.7% | 12.3% | 20.9% | 76.8% | 32.2% | 5.99% (active) | 60.1% | 24.2% | -23.4% (active) | 53.9% | 32.8% | 74.7% | 19.2% | 23.1% | 14.9% | 18.3% | 18.8%
8 | N#[N+]c1cnc([O-])[nH]c1=O | 26.9% | 88% | 98.9% | 105% | 107% | 93.9% | 95.5% | 97.5% | 97.5% | 89.1% | 98.3% | 92.7% | 104% | 84.9% | 83.5% | -8.91% (active) | 89% | 100% | 108% | 100%
